Screening data (PubChem BioAssay)
VDR inh = inhibitors of human vitamin D receptor. Potency, µM, hits mostly inhibitors. AID 504847. actives 0.93% (n = 400,000). VDR-SRC2-3 peptide fluorescence polarization, 2 h. P11473
Target sequence (P11473 whole entry, looked up): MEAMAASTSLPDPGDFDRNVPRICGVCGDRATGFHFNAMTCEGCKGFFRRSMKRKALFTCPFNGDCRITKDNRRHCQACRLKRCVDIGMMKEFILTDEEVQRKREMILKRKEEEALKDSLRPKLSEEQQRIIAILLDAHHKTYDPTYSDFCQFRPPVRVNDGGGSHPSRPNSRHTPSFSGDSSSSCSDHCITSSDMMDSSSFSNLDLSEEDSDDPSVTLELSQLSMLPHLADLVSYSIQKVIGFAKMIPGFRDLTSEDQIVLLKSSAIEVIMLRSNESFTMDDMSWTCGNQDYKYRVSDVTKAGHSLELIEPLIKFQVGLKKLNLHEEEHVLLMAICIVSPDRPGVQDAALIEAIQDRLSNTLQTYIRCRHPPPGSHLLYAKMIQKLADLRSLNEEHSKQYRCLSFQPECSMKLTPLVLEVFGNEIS
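Fluorescence polarization assay measuring small-molecule disruption of VDR binding to the coregulator peptide SRC2-3. Compounds were pin-transferred (23 nl) into the reagent mix and incubated 2 h at room temperature before reading.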
KAT2A inh = inhibitors of human GCN5L2 histone acetyltransferase; GCN5L2 HAT assay, ThioGlo1 CoA-SH fluorescence; Q92830; AID 504327; actives 0.21% (n = 390,000); Potency, µM (doses to about 58.9 µM), hits mostly inhibitors
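Compounds, pin-transferred from DMSO stocks, meet 20nM GCN5L2 for 15 min before the reaction begins with H3(1-25) peptide (75uM) and acetyl-CoA (70uM). Thiol-reactive ThioGlo1 reports CoA release over 20 min at room temperature.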
TDP1 cell CPT = growth inhibition of DT40 Tdp1-/-;hTDP1 cells with camptothecin (screen for TDP1 inhibitors) | AID 686979 | chicken DT40 Tdp1-/-;hTDP1 cells + 20 nM CPT, ATP luminescence, 48 h | Potency, µM (doses to about 46.2 µM), most hits filed as inhibitors | actives 12% (n = 420,000); also: nearly all actives have a fitted effect of over 55% in size
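Chicken DT40 Tdp1-/- cells complemented with human TDP1, 400 cells/well, exposed to compounds plus 20 nM camptothecin for at least 48 h at 37 C; viability read as ATP content by CellTiter-Glo luminescence.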
TDP1 cell noCPT = qHTS for Inhibitors of human tyrosyl-DNA phosphodiesterase 1 (TDP1): qHTS in cells in absence of CPT; actives 15% (n = 420,000); DT40 Tdp1-/- hTDP1 cells, no CPT, ATP luminescence, 48 h; AID 686978, 2013; Potency, µM (titrated, usually from 46.2 µM), actives largely listed as inhibitors; also: nearly all actives have a fitted effect of over 55% in size
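Chicken DT40 Tdp1-/- cells stably complemented with human TDP1 were seeded at 400 cells/well with DMSO in place of 20 nM camptothecin. After compound pinning, cells grew at least 48 hr at 37 °C; viability read by CellTiter-Glo luminescence.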
PLK1 PBD block = PLK1 (human) polo-box domain binding inhibition | Plk1 PBD binding of FITC phosphopeptide, fluorescence polarization | actives 2.8% (n = 360,000) | Potency, µM, hits mostly inhibitors | P53350; also: series mostly up to about 57 µM; nearly all actives have a fitted effect of over 65% in size
TDP1 block = inhibitors of human tyrosyl-DNA phosphodiesterase TDP1; Q9NUW8; recombinant TDP1, AlphaScreen DNA substrate cleavage; Potency, µM (series often up to 130 µM), usual class: inhibitors; actives 0.28% (n = 350,000); AID 485290; also: nearly all actives have a fitted effect of over 40% in size
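Recombinant human Tdp1 (E. coli-expressed, 1 nM final) preincubated with compounds 15 min at room temperature, then 5'-biotin/3'-phosphotyrosine-FITC DNA substrate (15 nM final) added for 5 min. AlphaScreen beads (10 ug/ml final) added 10 min; cleavage lowers signal.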
Numbers stand for hits; n = inactive; u = inconclusive; x = no result given; [ ] = dose if it differs, or a comment. Only some compounds are listed: those with a hit (about 18% of all), similar ones and a draw of the others. Calls follow the shape of the dose curve; as a rule, active = well fitted curve in the direction sought with a large enough effect; inconclusive = small, poorly fitted or top-dose-only effect, or another doubt; inactive = no such curve, though single readings can be large; an effect the other way counts as inactive or inconclusive.

SMILES | VDR inh | KAT2A inh | TDP1 cell CPT | TDP1 cell noCPT | PLK1 PBD block | TDP1 block
CCOC(=O)C1(Cc2ccc(Cl)cc2)CCN(C(=O)CCc2ccncc2)CC1 | n | n | n | 13µM | n | n
O=C(CC1OC(=O)c2ccccc21)Nc1ccccc1N1CCOCC1 (stereo not drawn) | n | n | n | n | n | n
O=C(NCc1ccccc1)c1ccc(C(=O)NCc2ccccc2)cc1 | n | x | n | n | n | x
Cc1cc(Cl)ccc1OCc1cn2cccnc2n1 | n | n | n | n | n | n
O=C(C[C@@H]1C=C[C@H](NS(=O)(=O)c2ccccc2F)[C@@H](CO)O1)NCCCN1CCOCC1 | x | x | n | n | n | x
CN1C(=O)C(C)(C)c2cc(S(=O)(=O)N3CCN(c4ccccc4F)CC3)ccc21 | n | n | u | 23µM | n | x
CN(CC(=O)Nc1ccccc1Br)C(=O)c1cccc(S(=O)(=O)N2CCc3ccccc32)c1 | n | x | u | u | n | x
C[C@@H]1CC2C3CCC4=CC(=O)C=C[C@]4(C)[C@@]3(F)[C@@H](O)C[C@]2(C)[C@@]1(O)C(=O)COC(=O)c1cccc(S(=O)(=O)O)c1 (stereo partly drawn) | n | n | x | x | x | x
OC1(c2ccccc2)c2ccccc2-c2ncccc21 (stereo not drawn) | n | n | n | n | n | n
COC(=O)[C@@]1(Cc2ccccc2)[C@H]2c3cc(C(=O)N(C)C)n(Cc4ccc(S(C)(=O)=O)cc4)c3C[C@H]2CN1C(=O)c1ccccc1 | x | x | x | x | x | n
C[n+]1cn(Cc2cc(Cl)ccc2OC(F)F)c2ccccc21 | n | n | u | u | n | x
COc1cccc(NC(=O)C(=O)NCC(c2cccnc2)N2CCN(c3ccccc3)CC2)c1 (stereo not drawn) | n | n | u | 18µM | x | n
CN(C)c1ccc(-c2ccnc3c2CC(C)(C(=O)NCc2ccco2)O3)cc1 (stereo not drawn) | x | x | 4.1µM | 6.5µM | n | x
Cc1ccc(C)c(CSc2nc(-c3ccccc3F)nc3c2Cc2c(CO)cnc(C)c2O3)c1 | n | n | n | n | x | n
O=C(/C=C/c1ccccc1Cl)NC1CCCCC1 | n | n | n | u | n | x
CCCOCCOC(=O)c1[nH]c2c(c1C)C(=O)CC(c1cc(OC)ccc1OC)C2 (stereo not drawn) | n | n | 5.2µM | 5.8µM | n | n
O=C1C2C(c3cccc(/C=C/c4ccccc4)c3)CC=CC2C(c2ccc(C(F)(F)F)cc2)N1Cc1ccccc1 (stereo not drawn) | n | n | 15µM | u | u | n
Cn1c(/C(C#N)=C(\O)c2ccccc2Cl)nc2ccccc21 | n | x | n | n | n | x
COc1ccc(-c2csc(NC(=O)CSc3nc(C)nc4sc(C(=O)O)c(C)c34)n2)cc1 | n | n | n | n | 19µM | n
CN(C)S(=O)(=O)c1ccc(C(=O)Nc2ccc(-n3nncc3-c3ccccc3)cc2)cc1 | n | n | 21µM | 15µM | x | n
O=C(c1cc(Cl)nc2ccccc12)N(Cc1nnc(-c2ccc(Cl)cc2)o1)C1CC1 | n | n | 12µM | 16µM | n | n
COc1ccc(C(=O)NNC(=S)NC(=O)c2cc(-c3ccccc3)nc3ccccc23)cc1 | n | n | u | 16µM | u | n
COc1cccc(/C=N/n2c(CO)nc3ccccc32)c1OC | n | n | n | n | n | n
O=C(NNC(=S)NC1CCCCC1)c1sc2ccccc2c1Cl | n | n | n | u | 21.2µM | n
c1c[nH]c(CN2CCN(Cc3ncc[nH]3)CC2)n1 | n | x | n | n | n | x
SMILES | VDR inh | KAT2A inh | TDP1 cell CPT | TDP1 cell noCPT | PLK1 PBD block | TDP1 block
O=C(CSc1nc(-c2ccccc2)cc(=O)[nH]1)Nc1ccc(F)c(F)c1 | n | n | n | n | n | x
Nc1ccc(Cl)cc1Cl | x | x | x | x | x | n
COc1ccccc1Nc1nc(Cl)nc(Nc2ccccc2OC)n1 | n | n | n | u | n | n
O=C(c1ccccc1-n1cccn1)N1CCc2c([nH]c3ccccc23)C1c1ccccn1 (stereo not drawn) | n | n | 10.3µM | 10.3µM | n | x
CC(C)(C)C1CCc2nc(NC(=O)Cc3ccc(Cl)cc3)sc2C1 (stereo not drawn) | n | n | 6.5µM | 7.3µM | x | n
C/C(=N/NC(=O)Cc1cccc2ccccc12)c1cccs1 | n | n | u | 16.4µM | n | n
Cc1ccc(-n2nc3c(n2)/C(=N/O)CC/C3=N\O)cc1 | n | n | u | 16µM | n | n
Cn1nc(C(=O)N2CCN(S(=O)(=O)c3ccc(Cl)cc3)CC2)c2ccccc2c1=O | n | n | u | 23µM | n | n
Cc1ccc(S(=O)(=O)N2CCCCC2CCNC(=O)C(=O)NCc2ccncc2)cc1 (stereo not drawn) | n | n | u | u | n | n
CCCn1c(CCl)nc2cc(S(=O)(=O)N3CCOCC3)ccc21 | n | n | n | n | n | n
CC(C)[C@H](N)C(=O)N1CCC(C(=O)N[C@@H](Cc2ccccc2)C(=O)NCc2ccc(F)cc2)CC1 | n | n | n | n | n | n
CN(C(=O)C1CCCN(c2ncnc3c2nc2n3CCCCC2)C1)c1cccc(Cl)c1 (stereo not drawn) | n | n | 13µM | 11.6µM | n | n
COc1ccc(C2/C(=C(/O)c3ccc(C)cc3)C(=O)C(=O)N2CCCN2CCOCC2)cc1 (stereo not drawn) | n | n | n | n | n | x
CC(=O)c1cccc(NS(=O)(=O)c2ccc3[nH]c4c(c3c2)CCCCCC4)c1 | n | n | u | 20.6µM | x | n
O=C(CNCc1ccc(Cl)cc1)Nc1cc(S(=O)(=O)N2CCCC2)ccc1Cl | n | x | 20.6µM | u | n | x
O=C(N/N=C/c1ccc(O)cc1)c1cc(C23CC4CC(CC(C4)C2)C3)[nH]n1 | n | n | u | u | n | x
Oc1ccc(CNc2ccccn2)c2cccnc12 | x | x | x | x | x | n
CCN(CCCNc1cc2c(c(N)c1S(=O)(=O)O)C(=O)c1ccccc1C2=O)c1ccccc1 | x | x | u | 18.4µM | u | x
O=C(O)/C=C/C(=O)Nc1cccnc1 | n | n | n | n | n | n
COc1ccc(OC)c(CN2C(=O)CSCC2(C)C(=O)NC(C)C)c1 (stereo not drawn) | x | x | n | n | n | x
COC(=O)CSc1nnc2n1C(C)(C)Cc1ccccc1-2 | n | n | n | n | n | n
COc1ccc(-c2ccc(C(C)=O)cc2)cc1C1C2C=CCC(C)C2C(=O)N1Cc1ccccc1 (stereo not drawn) | n | x | x | x | x | n
Cn1c(=O)c2cc(S(=O)(=O)Nc3ccc4c(c3)OCO4)ccc2n(C)c1=O | n | n | 2.06µM | 7.08µM | n | n
